Data published in PubChem BioAssay (NCI).
About 83,000 compounds went through this panel and 20% of them were active in at least one assay; those are over-represented in the sample as a whole.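 Growth was measured after 48 h exposure to one concentration of compound in 96-well plates. Values under 10 count as active.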 Active and inactive are the calls of the source.

test system: COLO 205 colon; assay: NCI-60 one-dose screen, 48 h (100 = growth as untreated, 0 = no growth, -100 = all killed); conditions: 10 µM unless noted

**Q.** With COc1cccc2cc(-c3nc(C4CCC(C(=O)O)CC4)n4ncnc(N)c34)[nH]c12 (centres undefined) as the compound, how does the growth read?
**A.** 1.83% (active)

**Q.** How did the growth turn out when CNC(=O)c1cc(Oc2ccc3nc(NC(=O)Nc4ccc(Cl)c(C(F)(F)F)c4)sc3c2)ccn1 was run?
**A.** 23.8% (inactive)

**Q.** How did the growth turn out when C[C@@H](Oc1cc(-n2cnc3ccc(CN4CCN(C)CC4)cc32)sc1C(N)=O)c1ccccc1C(F)(F)F was run?
**A.** -17.1% (active)

**Q.** Oc1ccc(C(c2ccc(O)cc2)C(Cl)(Cl)Cl)cc1 was tested. Which growth did it give?
**A.** 104% (inactive)

**Q.** For C[C@H](NC(=O)c1c(N)nn2cccnc12)c1cc2cccc(C#Cc3cnn(C)c3)c2c(=O)n1-c1ccccc1, which growth is on record?
**A.** -11.7% (active)

**Q.** COc1cc(CCc2cc(NC(=O)c3ccc(N4C[C@@H](C)N[C@@H](C)C4)cc3)n[nH]2)cc(OC)c1 was tested. Which growth did it give?
**A.** 9.19% (active)

**Q.** Which growth does the source give for CNC(=O)CN1CCC(Oc2cc3c(Nc4cccc(Cl)c4F)ncnc3cc2OC)CC1 here?
**A.** 61.3% (inactive)

**Q.** Which growth does the source give for Cc1oc2c(C(=O)N/N=C\c3ccc(O)cc3O)c[nH]c2c1C here?
**A.** 8.96% (active)

**Q.** Which growth does the source give for CCCCCc1ccc(C)cc1OC(=O)CCl here?
**A.** 107% (inactive)

**Q.** How did the growth turn out when COc1cc2ncnc(Oc3cccc(NC(=O)Nc4cc(C(C)(C)C(F)(F)F)on4)c3)c2cc1OC was run?
**A.** 1.14% (active)

**Q.** For COc1cc(Nc2ncc3c(n2)-c2ccc(Cl)cc2C(c2c(F)cccc2OC)=NC3)ccc1C(=O)O, which growth is on record?
**A.** 8.87% (active)

**Q.** How did the growth turn out when CC[C@H](Nc1ncnc2nc[nH]c12)c1nc2cccc(F)c2c(=O)n1-c1ccccc1 was run?
**A.** 96.1% (inactive)

**Q.** Which growth does the source give for CN1CCN(CCOc2cc(OC3CCOCC3)c3c(Nc4c(Cl)ccc5c4OCO5)ncnc3c2)CC1 here?
**A.** 42.5% (inactive)

**Q.** With Nc1nc(Nc2ccccc2)c(C=Nc2ccccc2)c(=O)[nH]1 as the compound, how does the growth read?
**A.** 107% (inactive)

**Q.** For CNC(=O)c1cc(Oc2cccc3nc(Nc4ccc(Oc5ccccc5)cc4)ccc23)ccn1, which growth is on record?
**A.** 46% (inactive)

**Q.** How did the growth turn out when CN1CC[C@@H](c2c(O)cc(O)c3c(=O)cc(-c4ccccc4Cl)oc23)[C@@H]1CO was run?
**A.** -64.5% (active)

**Q.** For Cc1[nH]n(C(N)=S)c(=O)c1N=Nc1ccc(S(=O)(=O)Nc2ccncn2)cc1, which growth is on record?
**A.** 112% (inactive)

**Q.** How did the growth turn out when COCCN1CCN(Cc2ccc(-c3n[nH]c4c3C(=O)c3c(NC(=O)NN5CCOCC5)cccc3-4)cc2)CC1 was run?
**A.** -64.5% (active)

**Q.** For CN(c1ncccc1CNc1nc(Nc2ccc3c(c2)CC(=O)N3)ncc1C(F)(F)F)S(C)(=O)=O, which growth is on record?
**A.** -85.6% (active)

**Q.** How did the growth turn out when COc1cc(N2CCC(N3CCN(C)CC3)CC2)ccc1Nc1ncnc(Nc2ccccc2S(=O)(=O)C(C)C)n1 was run?
**A.** 99% (inactive)

**Q.** Which growth does the source give for O=C(COc1ccc(/C=C2\Cc3ccc(Cl)cc3C2=O)cc1)Nc1nccs1 here?
**A.** 124% (inactive)

**Q.** Which growth does the source give for O=C(c1ccc(/C=C/c2n[nH]c3ccccc23)cc1)N1CCNCC1 here?
**A.** -42% (active)

**Q.** How did the growth turn out when O=C(O)C1(Cc2cccc(Nc3nccs3)n2)CCC(Oc2cccc(Cl)c2F)CC1 (centres undefined) was run?
**A.** 59.5% (inactive)

**Q.** How did the growth turn out when Cc1cc(O)cc(-c2c(-c3ccnc(-c4cccnc4)c3)cnn2C)c1 was run?
**A.** 84.6% (inactive)

**Q.** With Cc1c(CN2CCN(C(=O)[C@H](C)O)CC2)sc2c(N3CCOCC3)nc(-c3cnc(N)nc3)nc12 as the compound, how does the growth read?
**A.** -32.3% (active)

**Q.** Which growth does the source give for CN1CCN(c2ccc(C(=O)Nc3n[nH]c4ccc(Cc5cc(F)cc(F)c5)cc34)c(NC3CCOCC3)c2)CC1 here?
**A.** -73.6% (active)

**Q.** Which growth does the source give for C#Cc1cccc(Nc2ncnc3cc(OCCOC)c(OCCOC)cc23)c1 here?
**A.** 60.8% (inactive)

**Q.** COc1ccc(Nc2ncccc2NC(=O)c2cn(Cc3cccc(Oc4ccccc4)c3)nn2)cc1 was tested. Which growth did it give?
**A.** 102% (inactive)

**Q.** O=C1NC(=O)[C@@H](c2cn3c4c(cccc24)CCC3)[C@@H]1c1c[nH]c2ccccc12 was tested. Which growth did it give?
**A.** -57.3% (active)

**Q.** For Cc1cc(-c2cc(O)ccc2Cl)cc2nnc(Nc3ccc(OCCN4CCCC4)cc3)nc12, which growth is on record?
**A.** -61.4% (active)

**Q.** For C=CCN(/C=C1/C(=O)O[C@H](COC)[C@@]2(C)C1=C(O)C(=O)C1=C2[C@H](OC(C)=O)C[C@]2(C)C(=O)CC[C@@H]12)CC=C, which growth is on record?
**A.** 17.7% (inactive)

**Q.** For CNC(=O)c1nn(C)c2c1C(C)(C)Cc1cnc(Nc3ccc(N4CCN(C)CC4)cc3)nc1-2, which growth is on record?
**A.** -80.1% (active)

**Q.** For CC(C)Nc1cc(-c2c[nH]c(C(=O)N[C@H](CO)c3cccc(Cl)c3)c2)c(Cl)cn1, which growth is on record?
**A.** -19.2% (active)

**Q.** How did the growth turn out when COc1ccc(Cc2cc(-c3ccccc3C)n[nH]c2=O)cc1 was run?
**A.** 100% (inactive)

**Q.** For CC(C)[C@@H]1CC[C@@H]2[C@@H]1[C@H](OC(=O)/C=C/c1ccccc1)[C@]1(C(C)C)C[C@@H](OC(=O)CO)[C@@]2(C)O1, which growth is on record?
**A.** 84.6% (inactive)

**Q.** Which growth does the source give for Cc1ncc(-c2ccnc(Nc3ccc(S(C)(=O)=O)cc3)n2)n1C(C)C here?
**A.** -27.4% (active)

**Q.** C/C=C/C=N/NC(=S)Nc1ccccc1 was tested. Which growth did it give?
**A.** 101% (inactive)

**Q.** How did the growth turn out when Cc1nn(-c2ccccc2)c2c1N=c1s/c(=C\c3cn(-c4ccccc4)nc3-c3ccc(Cl)cc3)c(=O)n1C(C)N2 (centres undefined) was run?
**A.** 99.2% (inactive)

**Q.** For COc1cc2c(cc1OCCCN1Cc3ccc(OCCCCC(=O)N4CCC(CCN5CCCC5)CC4)cc3C1)N=C(N)C21CCCC1, which growth is on record?
**A.** 42.4% (inactive)
